# Screening data from PubChem BioAssay.
# Only some compounds are listed: those with a hit (about 11% of all), similar ones and a draw of the others.
# Pf growth 48h: inhibits P. falciparum growth in the first generation, 48 h; P. falciparum luciferase growth in erythrocytes, 48 h; Potency, µM (titrated, usually from 28.7 µM), without a hit: top-dose activity change, negative = inhibition, hits mostly inhibitors; 310,000 tested, 5.9% active; AID 504832; also: % is scaled to controls: 0 for no effect and ±100 for the full control effect
#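 Compounds are pin-transferred into medium, infected erythrocytes (2% hematocrit, 0.1% parasitemia final) are added, and plates sit one parasite generation at 37 C in 5% CO2. Detection reagent is then added and luminescence measured.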
# VACV Venus inh: inhibitors of vaccinia virus (Venus reporter) | Vaccinia virus Venus reporter expression, fluorescence | Potency, µM (top dose mostly 36.5 µM), inactives show at the top dose activity change, negative = inhibition, usual class: inhibitors | 330,000 tested, 0.46% active; calls by dose curve; tested in A549 cells; also: % is scaled to controls: 0 for no effect and ±100 for the full control effect; nearly all actives have a fitted effect of over 30% in size
# NS1 function inh: influenza NS1 inhibition. Potency, µM (highest dose often 46.1 µM), for inactives: at the top dose activity, positive = more growth. 270,000 tested, 0.4% active. AID 2326; calls by dose curve; also: actives are rising curves; nearly all actives have a fitted effect of over 50% in size
#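 S. cerevisiae expressing influenza A NS1, grown in glucose, washed, then diluted 1:100 into pH 6.0 -URA galactose medium with 23 nl compound. Growth recovery read as OD600; NS1-free strain serves as control.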
# HCV inh: inhibitors of hepatitis C virus infection; Huh7.5.1 HCVcc-Cre infection, luciferase reporter, 44 h; Potency, µM (highest dose often 41.8 µM), inactives show at the highest dose activity change, negative = inhibition, most hits filed as inhibitors; 340,000 tested, 3.4% active; AID 651820; also: % is scaled to controls: 0 for no effect and ±100 for the full control effect
#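 Cells (1,000/well) were plated 4 h before compound, then infected with HCVcc-Cre virus (~0.5 moi). After 44 h further culture, infection was read as luciferase luminescence following a 15 min substrate incubation at room temperature.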
# VACV mCherry inh: vaccinia inhibition (mCherry reporter) | 310,000 tested, 0.63% active | Vaccinia virus mCherry reporter infection, fluorescence | Potency, µM (highest dose often 36.5 µM), for the others: top-dose activity change, negative = inhibition, usual class: inhibitors | AID 720579; calls by dose curve; tested in A549 cells; also: % is scaled to controls: 0 for no effect and ±100 for the full control effect; nearly all actives have a fitted effect of over 35% in size
# Pf growth 96h: P. falciparum growth inhibition at 96 hours. P. falciparum luciferase reporter growth, 96 h. Potency, µM (top dose mostly 28.7 µM), inactives show at the highest dose activity change, negative = inhibition, most hits filed as inhibitors. 320,000 tested, 6.9% active. AID 504834; also: % is scaled to controls: 0 for no effect and ±100 for the full control effect
#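 Cell-based qHTS: luciferase-tagged P. falciparum in erythrocytes (2% hematocrit, 0.05% parasitemia final) incubated with compounds for 96 hours, 37 C, 5% CO2; luciferase detection reagent then added and luminescence measured.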
# Numbers without * were called inactive; i = inactive; ? = inconclusive; nt = no result given; [ ] = remark or other dose. Unless noted, calls follow the shape of the dose curve; as a rule, active = well fitted inhibition curve with a large enough effect; inconclusive = small, poorly fitted or top-dose-only effect, or another doubt; inactive = no such curve, though single readings can be large or run the other way. Potency is read from the fitted curve at half-maximal effect.
SMILES,Pf growth 48h,VACV Venus inh,NS1 function inh,HCV inh,VACV mCherry inh,Pf growth 96h
CSc1ccccc1NC(=O)c1cc(-c2cccnc2)nc2ccc(Br)cc12,?,-10%,0%,11µM*,i,?
O=C(NCc1cccs1)c1nc2c(nnn2Cc2ccccc2Cl)c(=O)[nH]1,4.1µM*,7.1µM*,-3%,5µM*,?,-27%
COc1cc2ncnc(Nc3cccc(Cl)c3)c2cc1OC,nt,?,-25%,nt,?,nt
CCC1C/C(=C\c2cccnc2)C(=O)/C(=C/c2cccnc2)C1 (configuration not stated),7.4µM*,?,-63%,?,?,21%
COc1cccc(C(=O)c2ncc(C(F)(F)F)cc2Cl)c1,-26%,1%,nt,13%,-1%,?
Cc1c(/C=N/NC(=O)c2cc(=O)[nH]c(=O)[nH]2)c2ccccn2c1C(=O)c1ccccc1,3.3µM*,-6%,4%,13%,-11%,nt
O=C(C1CC1)N1CCc2cc(Br)cc(S(=O)(=O)N3CCN(c4ccccc4)CC3)c21,nt,-8%,nt,nt,-8%,nt
COc1ccc(COC(=O)N/N=C/c2cccs2)cc1,25%,nt,6%,-4%,nt,0%
CCOC(=O)c1[nH]c(C)c(C(=O)OCC(=O)NCc2ccc(Cl)cc2)c1C,-13%,nt,nt,9%,nt,-19%
COc1ccc(N2C(=O)NC(NC(=O)c3cccnc3)(C(F)(F)F)C2=O)cc1 (configuration not stated),-14%,-10%,-4%,4%,0%,?
CCn1cc(C(=O)NCc2cccnc2)c2cc(OC)c(OC)cc2c1=O,23%,-17%,-5%,10%,-22%,2.1µM*
O=C(c1cccc(S(=O)(=O)N2CCCCC2)c1)N1CCc2ccccc21,11%,-19%,3%,?,i,1.2µM*
Cc1ccccc1C(=O)c1cccn1CC(=O)NCCCN1CCCCC1,10%,-13%,-3%,24%,-2%,2%
COc1ccc2c(c1)OC[C@H]1[C@H]2N2C(=O)c3cc(OC)c(OC)cc3NC(=O)[C@@]2(C)[C@H]1c1ccccc1,2.3µM*,?,nt,7.1µM*,?,6.6µM*
CC1CCc2sc(C(=O)NC3CCN(Cc4ccccc4)CC3)cc2C1 (configuration not stated),8.3µM*,nt,nt,11µM*,nt,6.6µM*
Oc1ccc(Nc2nc(N3CCCC3)c3ccccc3n2)cc1,0.47µM*,8.9µM*,-9%,?,?,7%
CCc1ccc(NC(=O)C2CCN(S(=O)(=O)c3ccc4c(c3)CC(C)N4C(C)=O)CC2)cc1 (configuration not stated),?,?,-35%,2.8µM*,-11%,?
O=C(NCc1ccccn1)C1C2C=CC(C2)C1C(=O)Nc1ccc(F)cc1 (configuration not stated),0%,-12%,19%,11%,nt,23%
N#C/C(=C\c1ccccn1)c1ccccn1,?,?,-13%,?,3.5µM*,8.3µM*
CCCC(=O)NCCc1nc2ccccc2n1C,29%,nt,0%,4%,nt,?
Cn1c(NN=O)nc2ccccc21,12µM*,?,7%,?,?,?
CCn1c(SCC(=O)N2CCCCC2C)nc2ccsc2c1=O (configuration not stated),-3%,nt,-19%,?,nt,-23%
O=C(O)c1c2c(nc3ccccc13)CCCCC2,0%,-6%,14%,1%,i,?
COc1ccccc1N1CCN(c2nc3ccccc3nc2C(C#N)C(=O)OC(C)C)CC1 (configuration not stated),1.9µM*,-28%,-45%,?,nt,2.1µM*
C/C(=N/NC(=O)c1ccc(C)s1)c1cccc(NC(=O)c2ccoc2C)c1,5%,nt,3%,11µM*,nt,-10%
CCOC(=O)c1c(CN2CCN(C)CC2)oc2ccc(O)cc12,-28%,nt,5%,8%,nt,?
COC(=O)[C@@]1(Cc2ccc(OC)cc2)[C@H]2c3cc(C(=O)N4CCCC4)n(CCN4CCNC4=O)c3C[C@H]2CN1C(=O)c1ccccc1,1.9µM*,nt,-2%,5%[8.37 µM],nt,1.7µM*
COc1cccc(CNc2ccc(N3CCC(C)CC3)cc2)c1OC,1.9µM*,nt,13%,-11%,nt,?
Cc1ccc(N(C)S(=O)(=O)c2cccc(C(=O)Nc3ccc(N4CCOCC4)cc3)c2)cc1,?,nt,nt,6.3µM*,nt,10µM*
